# The panel holds about 83,000 compounds, 20% with a hit somewhere; the sample as a whole holds those more often.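 The test compound was applied at a single concentration to cells in 96-well plates for 48 hours, and percent growth was recorded.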 Activity calls are given as the source filed them. How the source made its calls: active means growth percent below 10; inactive means the rest.
# Legend:
# Assay in all cases: NCI-60 one-dose screen, 48 h (100 = growth as untreated, 0 = no growth, -100 = all killed)
# Details in all cases: 10 µM
# [1] = test system: NCI-H23 lung
# [2] = test system: NCI-H226 lung
# [3] = test system: HOP-62 NSCLC
# [4] = test system: NCI-H460 lung
# [5] = test system: HOP-92 NSCLC
# [6] = test system: NCI-H522 lung
# [7] = test system: A549/ATCC NSCLC
# [8] = test system: 786-0 renal
# [9] = test system: COLO 205 colon
# [10] = test system: DU-145 prostate
# [11] = test system: K-562 leukemia
# [12] = test system: MALME-3M melanoma
# [13] = test system: MDA-MB-231 breast
# [14] = test system: RXF 393 renal
# [15] = test system: SF-268 CNS
# [16] = test system: SF-295 CNS
# [17] = test system: SF-539 CNS
# [18] = test system: UACC-257 melanoma
# [19] = test system: M14 melanoma
Compound,growth [1],growth [2],growth [3],growth [4],growth [5],growth [6],growth [7],growth [8],growth [9],growth [10],growth [11],growth [12],growth [13],growth [14],growth [15],growth [16],growth [17],growth [18],growth [19]
CCOS(=O)(=O)c1c(C(C)C)cc(C(C)C)cc1C(C)C,98.4% (inactive),99.5% (inactive),98.9% (inactive),103% (inactive),99.1% (inactive),100% (inactive),102% (inactive),105% (inactive),104% (inactive),103% (inactive),92.8% (inactive),89.6% (inactive),99.5% (inactive),108% (inactive),100% (inactive),98.9% (inactive),99.4% (inactive),105% (inactive),92.8% (inactive)
Cc1c(O)c(=O)ccn1C1CCC(CC2CCC(n3ccc(=O)c(O)c3C)CC2)CC1 (stereo unspecified),39.5% (inactive),42.1% (inactive),36.2% (inactive),12.5% (inactive),51.8% (inactive),31.3% (inactive),46.4% (inactive),46.5% (inactive),23.5% (inactive),39.6% (inactive),18.3% (inactive),63.8% (inactive),43.4% (inactive),44.1% (inactive),30.1% (inactive),54.9% (inactive),11.9% (inactive),45.5% (inactive),47.2% (inactive)
COc1cc(-c2nn(-c3cccc(NC(=O)CN4CCOCC4)c3)cc2-c2cccnc2)ccc1Cl,90.9% (inactive),82.2% (inactive),98.9% (inactive),84% (inactive),50.4% (inactive),49.1% (inactive),83.8% (inactive),94.6% (inactive),88.3% (inactive),82.3% (inactive),42.2% (inactive),80.5% (inactive),83.1% (inactive),85.1% (inactive),85.4% (inactive),76.8% (inactive),87% (inactive),93.9% (inactive),61% (inactive)
CS(=O)(=O)c1nccc(-c2c(-c3cccc(O)c3)nc3sccn23)n1,109% (inactive),95.4% (inactive),95.9% (inactive),97.4% (inactive),29.8% (inactive),-2.17% (active),97.5% (inactive),77.2% (inactive),114% (inactive),90.9% (inactive),101% (inactive),94.7% (inactive),74.4% (inactive),85% (inactive),98.5% (inactive),103% (inactive),92.4% (inactive),92.9% (inactive),94% (inactive)
O=C1/C(=C/c2ccc3c(c2)OCO3)SC(=S)N1C1c2ccccc2Oc2ccccc21,89.8% (inactive),97.9% (inactive),98.3% (inactive),107% (inactive),90.7% (inactive),95.8% (inactive),109% (inactive),97.6% (inactive),99.7% (inactive),99.7% (inactive),99.5% (inactive),80.1% (inactive),96% (inactive),103% (inactive),98.1% (inactive),97.8% (inactive),94.3% (inactive),112% (inactive),93.5% (inactive)
COc1cc(-c2nn(-c3ccc(NC(=O)NCCNS(=O)(=O)c4ccc(F)cc4)cc3)cc2-c2ccncc2)ccc1Cl,12.7% (inactive),36.2% (inactive),29.7% (inactive),0.926% (active),-6.87% (active),-10.4% (active),15.7% (inactive),-8.2% (active),-63.5% (active),8.28% (active),2.45% (active),24.8% (inactive),-30.7% (active),2.59% (active),7.56% (active),-39.5% (active),-46.4% (active),41.2% (inactive),-18% (active)
CCOC(=O)c1cc(C(=O)c2ccc(Cl)cc2)n2ccc(-c3cc[n+](CC(=O)c4ccc(OC)cc4)cc3)cc12,88.2% (inactive),102% (inactive),87.7% (inactive),3.93% (active),67.8% (inactive),70.8% (inactive),32.2% (inactive),9.1% (active),42.8% (inactive),30.3% (inactive),-52.9% (active),99.6% (inactive),70.9% (inactive),73.6% (inactive),78.5% (inactive),106% (inactive),89.5% (inactive),101% (inactive),56.8% (inactive)
C/C=C/CSC(C)(C)C(=O)NC,102% (inactive),100% (inactive),89.7% (inactive),104% (inactive),104% (inactive),86% (inactive),88.7% (inactive),108% (inactive),119% (inactive),103% (inactive),110% (inactive),111% (inactive),120% (inactive),110% (inactive),103% (inactive),106% (inactive),100% (inactive),92.2% (inactive),104% (inactive)
COc1cc(/C=C/c2cc(/C=C/c3ccc(O)c(OC)c3)nc(N)n2)ccc1O,-2.79% (active),11.7% (inactive),4.85% (active),5.54% (active),-21.2% (active),-41.3% (active),10.1% (inactive),-58.9% (active),-50.4% (active),13% (inactive),5.49% (active),-28.9% (active),3.39% (active),-63.9% (active),3.56% (active),-5.25% (active),11.9% (inactive),-1.9% (active),-26.1% (active)
CCN(CC)CCNc1ccc(C)c2sc3cc(Cl)ccc3c(=O)c12,55% (inactive),75.2% (inactive),66.9% (inactive),1.44% (active),22% (inactive),42.7% (inactive),31.1% (inactive),43.3% (inactive),-67.3% (active),43.5% (inactive),-51% (active),-26.4% (active),-15.9% (active),12.9% (inactive),47% (inactive),70% (inactive),66.3% (inactive),-28.2% (active),-64.9% (active)
COc1cc2cc(Oc3ccc(NC(=O)Nc4ccc(Cl)c(Cl)c4)cc3)c(C)nc2cc1OC,8.26% (active),7.74% (active),55.2% (inactive),3.68% (active),-9.31% (active),-13.7% (active),4.35% (active),20.3% (inactive),4.03% (active),24.8% (inactive),12.7% (inactive),14.9% (inactive),47.8% (inactive),22.3% (inactive),43.7% (inactive),0.689% (active),38.5% (inactive),1.38% (active),25.8% (inactive)
CCOC(=O)C1=CSC2=NC3=C(CCC/C3=C\c3cc(OC)c(OC)c(OC)c3)C(c3cc(OC)c(OC)c(OC)c3)N12 (stereo unspecified),52.3% (inactive),67.5% (inactive),74.5% (inactive),23.3% (inactive),84.8% (inactive),95.4% (inactive),65.1% (inactive),91.3% (inactive),52.7% (inactive),8.85% (active),38.7% (inactive),74.6% (inactive),74.2% (inactive),32.7% (inactive),33.3% (inactive),55.8% (inactive),49.9% (inactive),58.1% (inactive),16.9% (inactive)
CC(=O)[C@H]1CC[C@]2(C)[C@@H]1CC[C@@H]1[C@@]3(C)CC(CCC#N)(CCC#N)C(=O)C(C)(C)[C@@H]3CC[C@]12C,86.7% (inactive),94.6% (inactive),99.3% (inactive),101% (inactive),105% (inactive),94.1% (inactive),103% (inactive),101% (inactive),106% (inactive),108% (inactive),110% (inactive),105% (inactive),105% (inactive),90.6% (inactive),98.9% (inactive),98.2% (inactive),101% (inactive),107% (inactive),95.9% (inactive)
COc1cc(C(=O)n2nc(-c3cc(OC)c(OC)c(OC)c3)nc2N)cc(OC)c1OC,92.9% (inactive),98.7% (inactive),85.8% (inactive),103% (inactive),82% (inactive),82.1% (inactive),98.5% (inactive),96.6% (inactive),99.4% (inactive),101% (inactive),77.8% (inactive),103% (inactive),108% (inactive),114% (inactive),93.4% (inactive),92.7% (inactive),96.6% (inactive),101% (inactive),89.9% (inactive)
COc1cc(C2C(C#N)=C(N)Oc3cc(O)ccc32)cc(OC)c1OC (stereo unspecified),30.7% (inactive),68.4% (inactive),53.2% (inactive),9.65% (active),49.7% (inactive),1.54% (active),21.4% (inactive),40.6% (inactive),8.35% (active),11.1% (inactive),9.12% (active),43.5% (inactive),36.1% (inactive),-9.12% (active),50.4% (inactive),0.55% (active),4.64% (active),64.2% (inactive),-15.6% (active)
COc1ccc(/C=C2\CCCC3=C2NC(N)=NC3c2ccc(OC)c(OC)c2)cc1OC (stereo unspecified),49.3% (inactive),34.1% (inactive),57% (inactive),64.6% (inactive),75% (inactive),16.7% (inactive),58.8% (inactive),94.3% (inactive),46% (inactive),76.7% (inactive),56% (inactive),52.5% (inactive),74% (inactive),20.9% (inactive),63.8% (inactive),70.7% (inactive),85.2% (inactive),46.2% (inactive),57.3% (inactive)
O=C(Nc1cccc2c1CCCC2)c1cc2ccccc2cc1O,3.43% (active),35.1% (inactive),69.9% (inactive),27.3% (inactive),-20.6% (active),18.8% (inactive),33.8% (inactive),43.7% (inactive),92.3% (inactive),51.2% (inactive),16.9% (inactive),26.8% (inactive),34.8% (inactive),39.5% (inactive),38.2% (inactive),79.9% (inactive),34.2% (inactive),22.3% (inactive),21.5% (inactive)
COc1ccc(/C=C2\CCCC3=C2N=C2SC(C)=CN2C3c2ccc(OC)cc2)cc1 (stereo unspecified),90.3% (inactive),94.1% (inactive),104% (inactive),104% (inactive),93.8% (inactive),89.6% (inactive),90.7% (inactive),104% (inactive),115% (inactive),107% (inactive),96.1% (inactive),80% (inactive),101% (inactive),102% (inactive),116% (inactive),106% (inactive),111% (inactive),90.9% (inactive),98.8% (inactive)
O=C(CCl)Nc1ccc(Cc2ccc(NC(=O)CCl)cc2)cc1,-10.4% (active),-16.2% (active),33.2% (inactive),-29.3% (active),46.3% (inactive),-81% (active),25.3% (inactive),-20.2% (active),-56.1% (active),32.3% (inactive),0.772% (active),-67.5% (active),-15.8% (active),-50.7% (active),10.1% (inactive),70.1% (inactive),-87.7% (active),16.3% (inactive),-35.3% (active)

# Source: PubChem BioAssay (NCI)
